Experimental data: PubChem BioAssay (Tox21)
Several values for one entry are separate records, joined by “and”; a condition that tells them apart may be missing. Identical values can stand only once. Records with an inconclusive call do not appear. Activity calls are given as the source filed them. Unless noted, the call rests on the fitted dose curve; in most records, active means well fitted curve in the direction sought with a large enough effect in the repeat runs; inconclusive means weak or mixed curves; inactive means no such curve, though single readings can be large; an effect the other way counts as inactive or inconclusive.

Experiments:
[1] = qHTS assay to identify small molecule agonists of the vitamin D receptor (VDR) signaling pathway - cell viability counter screen (AID 743224); further: series mostly up to about 63 µM; on the % scale 0 is the no-effect control and ±100 the full control effect; nearly all actives have a fitted effect of over 50% in size
Procedure, shortened: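 Here cell health was gauged by luminescent ATP detection (CellTiter-Glo, 30 min RT) in VDR-bla cells that had been incubated with test compounds for 16 h at 37C and 5% CO2.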

[2] = qHTS assay to identify small molecule agonists of the NFkB signaling pathway - cell viability counter screen (AID 1159515; calls by dose curve; further: series mostly up to about 61 µM; on the % scale 0 is the no-effect control and ±100 the full control effect; nearly all actives have a fitted effect of over 55% in size)
Procedure, shortened: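 5 hr compound treatment of NFkB-bla ME-180 cells (2,000/well, seeded overnight beforehand), followed by reporter substrate for 1.5 hr. CellTiter-Glo added afterward; luminescence after 30 min RT.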

[3] = qHTS assay to identify small molecule agonists of the endoplasmic reticulum stress response signaling pathway (AID 1159516; active means well fitted activation curve with a large enough effect in the signal ratio in the repeat runs, not every such curve was filed as active; the % refers to the signal ratio; further: on the % scale 0 is the no-effect control and ±100 the full control effect)
Procedure, shortened: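 Reporter HeLa cells (ESRE-beta-lactamase) underwent 5 hr compound incubation at 37 C and 5% CO2 in quantitative HTS format. Detection followed 2 hr of FRET substrate loading at room temperature.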

[4] = qHTS assay to identify small molecule agonists of the endoplasmic reticulum stress response signaling pathway - cell viability counter screen (AID 1159517; calls by dose curve;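 further: HeLa cells carrying an ER stress response element beta-lactamase reporter; series mostly up to about 61 µM; on the % scale 0 is the no-effect control and ±100 the full control effect; nearly all actives have a fitted effect of over 50% in size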)
Procedure, shortened: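 HeLa cells carrying an ESRE-driven beta-lactamase reporter receive compound for 5 hr at 37 C. Cell viability is then gauged with CellTiter-Glo by luminescence, 30 min at room temperature.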

[5] = qHTS assay to identify small molecule antagonists of the retinoid-related orphan receptor gamma (ROR-gamma) signaling pathway - cell viability counter screen (AID 1159520); further: on the % scale 0 is the no-effect control and ±100 the full control effect; nearly all actives have a fitted effect of over 50% in size
Procedure, shortened: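 Cytotoxicity was read from cellular ATP (CellTiter-Glo luminescence) after 16 hr at 37 C with 1 uM doxycycline induction. The inducer was added 2 hr after compound transfer to Tet-on ROR gamma CHO cells.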

[6] = biological target: Nuclear receptor ROR-gamma (Homo sapiens) (UniProt P51449); test: qHTS assay to identify small molecule antagonists of the retinoid-related orphan receptor gamma (ROR-gamma) signaling pathway (AID 1159521;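 further: CHO cells with doxycycline inducible ROR-gamma driving an RORE luciferase reporter; top concentration of the series differs between compounds; on the % scale 0 is the no-effect control and ±100 the full control effect; nearly all actives have a fitted effect of over 50% in size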)
Procedure, shortened: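 Inducible-expression reporter assay: doxycycline (1 uM final) switched on RORγ in CHO cells bearing a ROR response element-luciferase construct, with test compounds present from 2 h beforehand. Decreased luminescence after 16 h defined antagonist activity.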

[7] = qHTS assay to identify small molecule agonists of the AP-1 signaling pathway - cell viability counter screen (AID 1159525; calls by dose curve; further: nearly all actives have a fitted effect of over 55% in size)
Procedure, shortened: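 Luminescent ATP readout (Cell Titer Glo, 30 min RT), normalised to DMSO and tetra n-octyl ammonium bromide controls. Cells were ME-180 AP-1-bla in 0.5% dialyzed FBS Opti-MEM, with a 5 h, 37 °C compound exposure.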

[8] = qHTS assay to identify small molecule agonists of the AP-1 signaling pathway (AID 1159526; calls by dose curve; further: on the % scale 0 is the no-effect control and ±100 the full control effect)
[9] = biological target: Retinoic acid receptor RXR-alpha (Homo sapiens) (UniProt P19793); test: qHTS assay to identify small molecule agonists of the RXR signaling pathway (AID 1159527; calls by dose curve; further: on the % scale 0 is the no-effect control and ±100 the full control effect; nearly all actives have a fitted effect of over 35% in size)
Sequence of Retinoic acid receptor RXR-alpha (Homo sapiens) (P19793 whole entry, looked up): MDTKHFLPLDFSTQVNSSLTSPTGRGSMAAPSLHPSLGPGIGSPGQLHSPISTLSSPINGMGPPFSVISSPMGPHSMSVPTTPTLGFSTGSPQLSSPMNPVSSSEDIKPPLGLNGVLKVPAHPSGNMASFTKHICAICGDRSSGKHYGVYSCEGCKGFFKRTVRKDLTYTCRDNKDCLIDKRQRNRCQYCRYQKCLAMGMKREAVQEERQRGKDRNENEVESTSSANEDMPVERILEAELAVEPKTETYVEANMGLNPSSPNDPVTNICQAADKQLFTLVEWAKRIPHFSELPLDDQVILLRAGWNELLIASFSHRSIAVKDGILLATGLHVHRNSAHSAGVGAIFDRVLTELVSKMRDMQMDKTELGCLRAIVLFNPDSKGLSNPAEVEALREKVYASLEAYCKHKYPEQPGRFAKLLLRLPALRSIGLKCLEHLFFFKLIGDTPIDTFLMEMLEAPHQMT
Procedure, shortened: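 Compounds in DMSO were added to RXR-alpha-UAS-bla HEK 293T cells kept in 2% charcoal-stripped serum, and incubated 16 hr at 37 C with 5% CO2. Reporter signal came from a 2 hr B/G FRET substrate step.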

[10] = qHTS assay to identify small molecule antagonists of the retinoid acid receptor (RAR) signaling pathway - cell viability counter screen (AID 1159551); further: on the % scale 0 is the no-effect control and ±100 the full control effect; nearly all actives have a fitted effect of over 35% in size
Procedure, shortened: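 Seed C3RL4 cells; next day add compound, then retinol to 1 uM final; incubate 6 h at 37 C; add CellTiter-Glo; read luminescence after 30 min at RT.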

[11] = qHTS assay to identify small molecule antagonists of the retinoic acid receptor (RAR) signaling pathway (AID 1159552)
Procedure, shortened: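 Antagonism of retinol-induced RARE reporter activity was measured in C3RL4 cells. Exposure to compounds and 1 uM final retinol lasted 6 hr at 37 C, with luminescence as endpoint.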

[12] = qHTS assay to identify small molecule agonists of the retinoic acid receptor (RAR) signaling pathway (AID 1159553); further: potency means the concentration at half of the fitted maximal effect
Procedure, shortened: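 Activation of retinol signaling was monitored via a RARE luciferase reporter in C3RL4 cells. After 6 hr compound treatment at 37 C, detection reagent was added for 30 min at room temperature before luminescence reading.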

[13] = qHTS assay to identify small molecule antagonists of the estrogen related receptor (ERR) signaling pathway from Tox21 library - cell viability counter screen (AID 1224834); further: on the % scale 0 is the no-effect control and ±100 the full control effect; nearly all actives have a fitted effect of over 30% in size
Procedure, shortened: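 CellTiter-Fluor fluorescence measured; ERR cells; 17.5 h compound incubation at 37 C; 30 min reagent step.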

[14] = qHTS assay to identify small molecule antagonists of the vitamin D receptor (VDR) signaling pathway - cell viability counter screen (AID 743225)
Procedure, shortened: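 Same-well multiplex: following 16 h treatment of HEK 293T cells carrying a UAS-driven beta-lactamase reporter with compound and agonist (3 nM final), and a 2 h FRET substrate step, CellTiter-Glo was added and luminescence read after 30 min.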

[15] = qHTS assay to identify small molecule agonists of the RXR signaling pathway - cell viability counter screen (AID 1159529)
Procedure, shortened: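 Counter screen: CellTiter-Glo luminescence. Cells: RXR-alpha-UAS-bla HEK 293T. Medium: 2% charcoal-stripped FBS. Treatment: 16 h, 37 C. Reagent incubation: 30 min, RT.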

[16] = qHTS assay to identify small molecule antagonists of the estrogen related receptor signaling pathway with the pleiotropic PPARgamma coactivator (PGC) cell viability counter screen (AID 1224822;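 further: series mostly up to about 46 µM; viability read after 17.5 h compound exposure; on the % scale 0 is the no-effect control and ±100 the full control effect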)
Procedure, shortened: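 Compounds in DMSO, with positive and negative controls, were applied to PGC/ERR cells (2,000/well) and left 17.5 h at 37 C before CellTiter-Fluor detection.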

[17] = qHTS assay to identify small molecule antagonists of the estrogen related receptor (ERR) signaling pathway (AID 1224819)
Procedure, shortened: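 qHTS in ERR cells, 2,000/well, 1536 format. Cpd (DMSO) added after 6 h settle, 18 h 37 C. One-Glo luminescence, 30 min RT.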

[18] = qHTS assay to identify small molecule agonists of the estrogen related receptor (ERR) signaling pathway (AID 1224820); further: on the % scale 0 is the no-effect control and ±100 the full control effect
Procedure, shortened: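 Cells: ERR line from NTP, 2,000/well. Pre-incubation 6 h, 37 C/5% CO2. Compound (DMSO) pin transfer, 18 h 37 C. One-Glo, 30 min RT, luminescence.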

[19] = system: estrogen-related receptor alpha (ERRalpha) with PGC-1alpha coactivator, human; test: qHTS assay to identify small molecule antagonists of the estrogen related receptor signaling pathway with the pleiotropic PPARgamma coactivator (PGC) (AID 1224821; calls by dose curve)
Procedure, shortened: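 Luminescent read-out (One-Glo, 30 min at room temperature) following 18 h treatment of PGC/ERR cells at 37 C with compounds delivered in DMSO. Cells had settled 6 h at 37 C/5% CO2 before dosing.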

[20] = qHTS assay to identify small molecule agonists of the estrogen related receptor signaling pathway with the pleiotropic PPARgamma coactivator (PGC) (AID 1224823); further: on the % scale 0 is the no-effect control and ±100 the full control effect
Procedure, shortened: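 Steps: plate PGC/ERR cells at 2,000 cells/well; incubate 6 h, 37 C/5% CO2; pin-transfer compounds (DMSO); incubate 18 h, 37 C; add One-Glo; 30 min RT; read luminescence.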

CC[C@@H](N)CO
inactive: Potency [1] | Potency [2] | outcome [3] | Potency [4] | Potency [5] | Potency [6] | Potency [7] | Potency [8] | Potency [9] | Potency [10] | Potency [11] | Potency [12] | Potency [13]

NCCCCCC(=O)O
inactive: Potency [1] | Potency [14] | Potency [2] | outcome [3] | Potency [4] | Potency [5] | Potency [6] | Potency [7] | Potency [8] | Potency [9] | Potency [15] | Potency [10] | Potency [11] | Potency [12] | Potency [16] | Potency [13]

COC(=O)c1cccc(C(=O)OC)c1
inactive: Potency [1] | Potency [14] | Potency [2] | outcome [3] | Potency [4] | Potency [5] | Potency [6] | Potency [7] | Potency [8] | Potency [9] | Potency [15] | Potency [10] | Potency [11] | Potency [12] | Potency [13]

NCCO
inactive: Potency [1] | Potency [14] | Potency [2] | outcome [3] | Potency [4] | Potency [5] | Potency [6] | Potency [7] | Potency [8] | Potency [9] | Potency [15] | Potency [10] | Potency [11] | Potency [12] | Potency [16] | Potency [13]

O=C(OCc1ccccc1)c1ccc(O)cc1
inactive: Potency [1] | Potency [14] | Potency [2] | outcome [3] | Potency [4] | Potency [5] | Potency [6] | Potency [7] | Potency [8] | Potency [9] | Potency [15] | Potency [10] | Potency [11] | Potency [13]
active: Potency [12] 6.86 µM and 11.9 µM

c1ccc2c(c1)CCCC2C1=NCCN1 (centres undefined)
inactive: Potency [1] | Potency [14] | Potency [2] | outcome [3] | Potency [4] | Potency [5] | Potency [6] | Potency [7] | Potency [8] | Potency [9] | Potency [15] | Potency [10] | Potency [11] | Potency [12] | Potency [16] | Potency [13]

CCCCC/C=C/CC1CC(=O)OC1=O (centres undefined)
inactive: Potency [1] | Potency [14] | Potency [2] | outcome [3] | Potency [4] | Potency [5] | Potency [6] | Potency [7] | Potency [8] | Potency [9] | Potency [15] | Potency [10] | Potency [11] | Potency [12]

O=C(Oc1ccccc1)c1ccccc1O
inactive: Potency [1] | Potency [14] | Potency [2] | outcome [3] | Potency [4] | Potency [5] | Potency [6] | Potency [7] | Potency [8] | Potency [9] | Potency [15] | Potency [10] | Potency [11] | Potency [12] | Potency [13]

CCOC(=O)C(C)C(C)=O (centres undefined)
inactive: Potency [1] | Potency [14] | Potency [2] | outcome [3] | Potency [4] | Potency [5] | Potency [6] | Potency [7] | Potency [8] | Potency [9] | Potency [15] | Potency [10] | Potency [11] | Potency [12] | Potency [13]

COc1ccc(Cc2cnc(N)nc2N)cc1OC
inactive: Potency [1] | Potency [14] | Potency [2] | outcome [3] | Potency [4] | Potency [5] | Potency [6] | Potency [7] | Potency [8] | Potency [9] | Potency [15] | Potency [10] | Potency [11] | Potency [13]

CC(C)CCOC(=O)c1ccc(N(C)C)cc1
active: Potency [12] 2.11 µM
inactive: Potency [1] | Potency [2] | outcome [3] | Potency [4] | Potency [5] | Potency [6] | Potency [7] | Potency [8] | Potency [9] | Potency [10] | Potency [11] | Potency [13]

CO[Si](OC)(OC)c1ccccc1
inactive: Potency [1] | Potency [14] | Potency [2] | outcome [3] | Potency [4] | Potency [5] | Potency [6] | Potency [7] | Potency [8] | Potency [9] | Potency [15] | Potency [10] | Potency [11] | Potency [12] | Potency [13]

CCCN[C@H]1CCc2nc(N)sc2C1
inactive: Potency [1] | Potency [14] | Potency [2] | outcome [3] | Potency [4] | Potency [5] | Potency [6] | Potency [7] | Potency [8] | Potency [9] | Potency [15] | Potency [10] | Potency [13]

CC(=O)CC(C)=O
inactive: Potency [1] | Potency [2] | outcome [3] | Potency [4] | Potency [5] | Potency [6] | Potency [7] | Potency [8] | Potency [9] | Potency [15] | Potency [10] | Potency [12] | Potency [13]

CCCCCCCCCCCCCCCCCl
inactive: Potency [1] | Potency [14] | Potency [2] | outcome [3] | Potency [4] | activity, negative = cytotoxicity [5] 5.98% [at 19 µM] | activity change, negative = inhibition [6] 19.2% [at 19 µM] | viability change, negative = cytotoxic [7] -12.8% [at 15.8 µM] | activation [8] -1.11% [at 15.8 µM] | activation [9] 0.473% [at 15.8 µM] | activity change, negative = cytotoxicity [15] 6.15% [at 15.8 µM] | activity change, negative = cytotoxicity [10] 4.57% [at 19 µM] | activity, negative = inhibition [11] -10.4% [at 19 µM] | Potency [12] | viability change, negative = cytotoxic [13] 1.81% [at 19 µM]

O=C(O)Cn1cnnn1
inactive: Potency [1] | Potency [14] | Potency [2] | outcome [3] | Potency [4] | Potency [5] | Potency [6] | Potency [7] | Potency [8] | Potency [9] | Potency [15] | Potency [10] | Potency [11] | Potency [12]

NC(N)=NC(=O)Cc1c(Cl)cccc1Cl
inactive: Potency [1] | Potency [2] | outcome [3] | Potency [4] | Potency [5] | Potency [6] | Potency [7] | Potency [8] | Potency [9] | Potency [10] | Potency [11] | Potency [12] | Potency [17] | outcome [18] | Potency [19] | Potency [16] | outcome [20]
